Screening data as filed in PubChem BioAssay.
The list is not random: actives were taken first. Their share in the collection is about 7.4%.
FLuc counter: firefly luciferase modulation, counter-screen for miR-21 project | Potency, µM (top dose mostly 57.5 µM), inactives show at the top dose activity change, negative = inhibition, actives largely listed as inhibitors | P08659 | 6.9% of 360,000 active | purified FLuc, Km substrates, luminescence inhibition;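 also: plate controls were vehicle for no effect and reference inhibitor for full effect; nearly all actives have a fitted effect of over 55% in size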
Target sequence (P08659 whole entry, looked up): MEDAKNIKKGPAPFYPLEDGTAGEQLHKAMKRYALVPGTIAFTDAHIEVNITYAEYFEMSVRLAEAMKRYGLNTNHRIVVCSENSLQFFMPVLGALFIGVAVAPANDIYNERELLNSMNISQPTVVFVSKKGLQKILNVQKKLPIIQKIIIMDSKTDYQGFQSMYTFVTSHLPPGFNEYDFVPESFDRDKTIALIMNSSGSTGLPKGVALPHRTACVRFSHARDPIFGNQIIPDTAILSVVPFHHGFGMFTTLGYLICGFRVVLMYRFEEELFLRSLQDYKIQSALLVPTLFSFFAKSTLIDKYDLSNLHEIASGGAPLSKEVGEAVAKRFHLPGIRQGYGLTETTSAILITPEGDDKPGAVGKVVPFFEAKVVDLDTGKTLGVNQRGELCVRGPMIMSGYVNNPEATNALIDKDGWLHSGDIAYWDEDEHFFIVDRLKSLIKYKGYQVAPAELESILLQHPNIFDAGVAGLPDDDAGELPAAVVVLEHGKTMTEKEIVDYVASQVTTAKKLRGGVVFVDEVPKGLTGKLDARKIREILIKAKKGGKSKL
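Purified P. pyralis luciferase, 10 nM final, with Km-level 10 uM D-luciferin and 10 uM ATP in 50 mM Tris acetate pH 7.5, 10 mM Mg acetate, 0.01% Tween-20, 0.05% BSA; 6-point qHTS titration about 60 µM downward; luminescence read.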
Rab9 prom act: activates the Rab9 promoter; Huh7 Rab9 promoter-luciferase reporter, luminescence, 24 h; 2.8% of 320,000 active; AID 485297; Potency, µM (titrated, usually from 9.22 µM), for the others: at the top dose activation, negative = inhibition, actives largely listed as activators; also: % of control where 0% means no effect; nearly all actives have a fitted effect of over 60% in size
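Rab9 promoter-driven luciferase in stably transfected Huh7 cells; 1500 cells/well rested 2 h, exposed to compound in DMSO for 24 h at 37 °C, 5% CO2. Luminescence read 10 min after adding luciferase reagent at ambient temperature.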
NPC1 prom act: activators of NPC1 promoter | Potency, µM (highest dose often 9.22 µM), for inactives: top-dose activation, hits mostly activators | 2.4% of 320,000 active | Huh7 NPC1 promoter luciferase reporter, 24 h | AID 485313; also: % of control where 0% means no effect; nearly all actives have a fitted effect of over 60% in size
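Luminescence read-out of NPC1 promoter-driven luciferase in stably transfected Huh7 cells; compounds delivered in DMSO and left 24 h at 37C, 5% CO2, qHTS titration format.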
KinaseGlo FLuc: blocks Kinase-Glo luciferase, a counter-screen artifact | Kinase-Glo luciferase, ATP luminescence, 8 min | Potency, µM (top dose mostly 38.3 µM), without a hit: at the highest dose activity change, negative = inhibition, most hits filed as inhibitors | AID 1379 | 0.28% of 200,000 active; also: % is scaled to controls: 0 for no effect and ±100 for the full control effect; nearly all actives have a fitted effect of over 60% in size
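Inhibition of Kinase-Glo luciferase light generation was assessed at 10 uM ATP in pH 7.2 imidazole buffer, with luminescence measured after eight minutes at ambient temperature.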
ELG1 genotox: induces genotoxicity in HEK293T cells with luciferase-tagged ELG1 | AID 504466 | 1.3% of 330,000 active | Potency, µM (top dose mostly 46 µM), inactives show at the top dose activity change, positive = activation, most hits filed as activators | HEK293T ELG1-luciferase reporter, luminescence, 16 h; also: % of control where 0% means no effect; nearly all actives have a fitted effect of over 60% in size
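After overnight (16 hr) compound treatment at 37 °C, ELG1-luciferase HEK293T cells were lysed with ONE-Glo; luminescence quantified 30 min later at room temperature.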
SMN2 splice enh: enhancers of SMN2 splice variant expression | Potency, µM (titrated, usually from 46.1 µM), without a hit: at the top dose activity change, positive = activation, most hits filed as activators | 2.8% of 210,000 active | HEK293 SMN2-luciferase splicing reporter, luminescence, 30-36 h | AID 1458; also: % of control where 0% means no effect; nearly all actives have a fitted effect of over 55% in size
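qHTS luciferase splicing reporter: luminescence rises when SMN2 exon 7 is included in transfected HEK293 cells. Compound exposure lasted 30-36 h at 37C, with 4.5 mM final sodium butyrate as control, followed by a ONE-Glo read.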
The depositor's hits bear a star; ? = inconclusive; · = not tested or not shown; [ ] = remark or other dose. Calls follow the shape of the dose curve; as a rule, active = well fitted curve in the direction sought with a large enough effect; inconclusive = small, poorly fitted or top-dose-only effect, or another doubt; inactive = no such curve, though single readings can be large; an effect the other way counts as inactive or inconclusive. Potency is read from the fitted curve at half-maximal effect.

SMILES	FLuc counter	Rab9 prom act	NPC1 prom act	KinaseGlo FLuc	ELG1 genotox	SMN2 splice enh
CCOc1ccc2nc(N3CCCC(C(=O)Nc4ccc(Br)c(C)c4)C3)sc2c1 (stereo unspecified)	6µM*	·	·	·	·	24%
Cc1c(CC(=O)N2CCCCC2)c(=O)oc2cc3occ(C(C)(C)C)c3cc12	-6%	·	·	·	·	-1%
O=C(Nc1ccc(Cl)cn1)c1cccc(F)c1	11µM*	?	?	-29%	?	16µM*
Cc1csc2nc(-c3cccc(NC(=O)c4ccc(S(N)(=O)=O)cc4)c3)cn12	9.5µM*	·	·	·	·	·
CN(C)c1ccc(C=Nc2cnn(C)c2C(N)=O)cc1	4.8µM*	1%	-4%	-5%	?	·
C[N+](C)(N)CCC[N+](C)(C)N	·	·	·	-4%[7.66 µM]	·	-12%[9.22 µM]
COc1ccc(C(=O)CSc2nccn2C)cc1	17µM*	3.5µM*	2.8µM*	·	23µM*	·
Cc1ccc(OCCC(=O)OCC(=O)Nc2cc(S(=O)(=O)N(C)C)ccc2C)cc1	11µM*	-2%	-5%	2%	2%	0%
CCc1ccc(NC(=O)c2cc(S(=O)(=O)N3CCCCCC3)ccc2F)cc1	4%	·	·	·	·	·
Cc1cc(C)nc(N/N=C/c2ccccc2)n1	-19%	?	-1%	3%	3%	20%
O=C(NC1CCN(C(=O)Nc2cccc(F)c2)CC1)c1ccco1	-2%	9%	3%	·	5%	·
CCn1c(SCC(=O)Nc2ccc3c(c2)OCCO3)nnc1-c1c[nH]c2ccccc12	13µM*	-3%	-2%	·	1%	·
OB(O)c1ccc(Cl)s1	·	·	·	-2%	·	-13%
COc1ccc(-c2nc(-c3ccccc3)c(NC(C)(C)C)o2)cc1	·	·	·	1%	·	-7%
CCCC(=O)Nc1ccc2c(c1)Cc1ccccc1-2	9.5µM*	2.5µM*	1.8µM*	·	?	·
Cc1ccc(-c2nc3ccccc3s2)cc1NC(=S)NC(=O)c1ccccc1	9.5µM*	12%	12%	-9%	?	-6%
C/C(=N\NC(=O)c1ccccc1F)c1ccc(C#N)cc1	?	4µM*	?	-4%	?	?
CCOc1ccccc1C(=O)Nc1cc(-c2nc3cccnc3s2)ccc1C	9.5µM*	·	·	·	·	·
Cc1ccc(Cn2c(=O)n(-c3cccc(C(F)(F)F)c3)c(=O)c3c(C)c(C)sc32)c(C)c1	1%	·	·	·	·	2%
CSCCC1NC(=O)N(CC(=O)Nc2ccc(N3CCCCC3)cc2)C1=O (stereo unspecified)	12µM*	-6%	11%	-2%	1%	-9%
CC(C)(C)c1ccc(C(=O)c2cn[nH]c2-c2ccccc2O)cc1	11µM*	?	?	·	12%	·
CSc1ccccc1NC(=O)COc1ccc(Cl)cc1	?	15%	15%	3%	6%	-2%
CCOC(=O)N1CCN(c2ccc(C(=O)c3ccccc3)cc2F)CC1	21µM*	27%	?	-4%	7%	-25%
COC(=O)c1c(NC(=O)CN2CCOCC2)sc2c1CCC(C)C2 (stereo unspecified)	12µM*	23%	8%	-1%	19%	-5%
O=C(C1CCN(S(=O)(=O)c2ccccc2F)CC1)N1CCc2ccccc21	-2%	-3%	-2%	·	-5%	·
SMILES	FLuc counter	Rab9 prom act	NPC1 prom act	KinaseGlo FLuc	ELG1 genotox	SMN2 splice enh
CCN(CC)Cc1c(O)ccc2c1O/C(=C\C=C\c1ccccc1)C2=O	12µM*	-4%	-4%	·	-1%	·
COC(=O)c1ccc(CSc2nccn2C)cc1	?	18%	18%	-2%	13µM*	11µM*
Cc1nc2ccc(Oc3ccccc3)cc2s1	17µM*	12%	15%	·	5%	·
COC(C)=O	·	·	·	·	·	-4%
Cc1nc(-c2ccccc2)sc1CCNS(=O)(=O)c1ccccc1	-15%	·	·	·	·	·
Cc1ccc(C)c(C(=O)COC(=O)c2cc(Cl)nc3ccccc23)c1	12µM*	-3%	1%	-2%	2%	-10%
Cc1cc(C)cc(C(=O)NC(=S)Nc2ccc3c(c2)OCCO3)c1	6.7µM*	?	?	·	?	·
Cc1ccc(OCC(=O)Nc2ccccc2C(N)=O)cc1	8.5µM*	2.8µM*	2.5µM*	·	?	·
O=C(NCc1ccco1)c1ccc(-c2ccccc2Cl)o1	17µM*	30%	2%	-6%	16%	29%
O=C(NCCN1CCOCC1)c1ccc(-n2c(=O)c(=O)[nH]c3ccccc32)cc1	·	·	·	-1%	·	·
CCOc1ccc(/C=C/C(=O)NCc2ccccc2)cc1	15µM*	-2%	2%	0%	8%	6%
Cc1csc2nc(-c3cccc(NC(=O)c4c(F)cccc4F)c3)cn12	21µM*	·	·	·	·	·
O=C(CN1CCN(c2ccccn2)CC1)Nc1ccc(OC(F)(F)F)cc1	-1%	-4%	-1%	·	-5%	·
COc1cc(C(=O)Nc2cccc3cccnc23)cc(OC)c1OC	-9%	-6%	1%	-2%	-8%	-7%
O=C(c1ccco1)N1CCN(Cc2c(Cl)cccc2Cl)CC1	27µM*	3.2µM*	?	·	?	·
CCOC(=O)c1cnn(-c2ncnc3sc(CC)cc23)c1N	13µM*	3%	-3%	-2%	4%	13%
Cc1ccc(-c2csc(NC(=O)CSc3nc4ccccc4o3)n2)cc1	·	25%	26%	-1%	?	14µM*
CCC(CC)C(=O)Nc1nc(-c2ccc3c(c2)CCN3C(=O)C2CC2)c(C)s1	3%	-3%	-2%	-1%	-28%	-30%
O=C(N/N=C/c1cccc([N+](=O)[O-])c1)c1cccc2cc[nH]c12	7%	1%	0%	1%	7%	17%
CCn1c(SCC(=O)Nc2ccc(C(C)=O)cc2)nc2nc3c(cc2c1=O)CCCC3	?	21%	12%	-2%	?	-76%
COc1ccc(/C=C/c2ccc3cccc(O)c3n2)cc1Br	6µM*	16%	?	·	?	·
CCN(CC)CCN1C(=O)C(=O)/C(=C(/O)c2ccc(OC)cc2)C1c1cccs1 (stereo unspecified)	?	6%	15%	-4%	-3%	-1%
COc1ccc(OCC(=O)Nc2ccc(C)cc2)cc1	?	3%	-2%	-5%	18%	9%
CCS/C(N)=N/N=C/c1cc(C)ccc1O	0.95µM*	?	1.6µM*	-8%	1.2µM*	11µM*
O=C(O)c1cccc(NC(=O)c2ccc3c(c2)C(=O)N(CC2CCCO2)C3=O)c1 (stereo unspecified)	0.48µM*	1%	5%	-10%	1%	4%
Cc1ccc(-c2cc(C(=O)Oc3ccccc3)c3cccc(C)c3n2)cc1	-5%	·	·	·	·	-2%
